The text below walks through data of PubChem BioAssay AID588719 (Southern Research Specialized Biocontainment Screening …, 2011).

Among all 1,500 compounds or so, about 920 (61%) were called active. So high a share suggests a set chosen from earlier hits. The list shows a part of the results. Potency and affinity values are given separately. Unmarked numbers belong to inactive results. The rule behind the calls is not given here.

The assay can be described thus: Vero 76 cell cytotoxicity, dose response, cytotoxicity control for VEEV inhibitor project (AID 588719). The following applies: Vero 76 cells viability, cytotoxicity counter-screen; series mostly up to 25 µM; viability: at the top concentration. In general terms: The purpose of a counterscreen is to sort out artefacts and off-target activity.
A word on the viability: it is a read-out of living cells in per cent, often relative to untreated cells. With `Cc1[nH]c(=S)[nH]c(=O)c1Cc1c(O)ccc2ccccc12`, the “viability” value is 83.9%.
Consider `CN(C)C1CCc2[nH]c3c(F)cc(F)cc3c2C1` (configuration not stated), for which the “viability” value is 80.9%.
In the case of `COc1ccc2c(c1)c(CCN)c(C)n2Cc1ccccc1`, the “viability” value is 84%.
In the case of `Cc1ccc2nc(-c3ccc(NS(=O)(=O)c4c(C)n(C)c(=O)n(C)c4=O)cc3)sc2c1` it was 87.9%; in that of `COc1cc(NC(=O)C2=C(C)OCCS2)c(Cl)cc1C(=O)NCCCN1CCCC(C)C1` (configuration not stated), 77.2%; in that of `Cc1nn2c(NCCN(C)C)c3c(nc2c1-c1ccccc1)CCC3`, 72.9%.
For the compound `CCOC(=O)C(C(=O)OCC)C(c1ccccc1)N1CCN(c2ccccc2)CC1` (configuration not stated), the “viability” value was 105%.
With `OC1(c2cccs2)CN(c2ccc(Cl)cc2)C2=[N+]1CCCC2` (configuration not stated), the “viability” value was 82%.
In the case of `Cc1cn([C@H]2C[C@H](O)[C@@H](CCC(=O)NCc3ccc(N(C)C)cc3)O2)c(=O)[nH]c1=O` it was 93.3%; in that of `CC(C)=CCN1CCN(Cc2nc(C(C)C)cs2)CC1CCO` (configuration not stated), 87%; in that of `O=C1C(=Cc2ccccc2O)SC(=S)N1CCCN1CCOCC1`, 80.4%.
In the case of `N=C1C(c2nc(-c3ccc(Cl)cc3)cs2)=C(O)CN1CCCN1CCOCC1` it was 77.8%.
For `COCCNC(=O)CCCn1c(=O)c2cc(OC)c(OC)cc2n(CC(=O)Nc2ccc(C)c(F)c2)c1=O` the value was 94.7%.
For `CC(C)(C)c1cc(NC(=O)c2cc(F)c(F)c(F)c2F)no1`, the “viability” value is 70.6%.
In the case of `CCN(Cc1ccncc1)C(=O)c1ccccc1NS(=O)(=O)c1ccc(Br)cc1` it was 86.5%.
In the case of `COc1cc(OC)cc(C(=O)NCC(=O)OCC(=O)NC2CCCc3ccccc32)c1` (configuration not stated) it was 102%; in that of `COc1cc(OC)cc(C(=O)NCCSc2c[nH]c3ccccc23)c1`, 89.6%; in that of `O=C(/C=C/c1ccccc1)c1ccccc1`, 97.5%.
In the case of `Cc1ccc(C(=O)/C=C/c2ccccc2)o1` it was 79.5%; in that of `CCOc1ccccc1OCCC(=O)N1CCN(S(=O)(=O)c2ccccc2[N+](=O)[O-])CC1`, 77.9%; in that of `COc1ccc(C(=O)NCC(=O)NCc2ccc3c(c2)OCO3)cc1[N+](=O)[O-]`, 83.2%.
For `O=C(COC(=O)c1ccc(O)cc1)Nc1ccc2c(c1)OCO2`, the “viability” value is 81.9%.
On to `CCCOc1ccc(Oc2nc(-c3ccncc3)nc3ccccc23)cc1`, for which the “viability” value is 83.4%.
For `COc1ccccc1[C@]1(C)ON(c2ccccc2C(F)(F)F)C1=O` the value was 77%; for `[O-][n+]1onc2c1CCc1[nH]c(-c3ccccc3)nc1-2`, 80.9%; for `COc1ccc(/C=C/C(=O)c2cc3cccc(OC)c3oc2=O)cc1`, 90.9%.
In the case of `COc1ccc(C=CC(=O)c2c(OC)cc(OC)c(OC)c2O)cc1` it was 107%.
In the case of `CCOC(=O)NNc1cc(C(F)(F)F)ccn1` it was 99.2%.
`Cc1ccc(C(=O)Nc2ccccc2SCC2CSc3nc4ccccc4c(=O)n32)cc1` (configuration not stated): the “viability” value is 74%.
For the compound `COc1cc2c(cc1NC(=O)c1ccc(C(C)(C)C)cc1)CCCC2`, the “viability” value was 76%.
For `Cc1ccc(C(C)C)cc1OCC(=O)Nc1nnc(C2CC2)s1` the value was 83.1%; for `O=c1oc2ccccc2cc1-c1csc(Nc2ccc(O)cc2)n1`, 68.4%; for `COc1cccc(NC(=O)c2ncc(Cl)c(Cl)c2Cl)c1`, 84.3%.
In the case of `CCOC(=O)c1ccccc1NC(=O)c1cn(CC)c2nc(C)ccc2c1=O` it was 91.6%; in that of `COc1ccc(CCn2c(-c3ccco3)nc3ccccc3c2=O)cc1OC`, 89%.
In the case of `CCOc1ccccc1C(=O)NC(C(=O)OCn1nnc2ccccc2c1=O)C(C)C` (configuration not stated) it was 87.5%.
Turning to `CCN1CCN(CCCNC(=O)C2CCCN(c3nc4c(C)cc(C)cc4s3)C2)CC1` (configuration not stated), the “viability” value was 91.2%.
In the case of `CCOC(=O)c1c(NC(=O)c2c(-c3ccccc3)noc2C)sc(C)c1-c1ccccc1` it was 50.6%; in that of `COC(=O)c1c(-c2ccccc2)csc1NC(=O)c1c(-c2ccccc2)noc1C`, 61.7%; in that of `CCCOc1ccc(C(=O)NNC(=S)NC(=O)c2cc(-c3ccc(Cl)cc3)nc3ccccc23)cc1`, 72%.
For `O=C(/C=C/c1cccc([N+](=O)[O-])c1)c1ccc2c(c1)OCCO2` the value was 79.3%.
In the case of `CN1C/C(=C/c2ccsc2)C(=O)/C(=C/c2ccsc2)C1` it was 94.4%; in that of `O=C(CSC1CN(C(c2ccccc2)c2ccccc2)C1)N/N=C/c1ccc(Cl)cc1Cl`, 102%.
With `O=C(CC(=O)N/N=C/c1ccc(F)cc1)N/N=C/c1ccc(F)cc1`, the “viability” value was 87.4%.
As for `NC(=S)NN=C(c1ccc(F)cc1)C1CC1`, the “viability” value was 98.5%.
As for `CCCCCCCCCCCCCCCC(O)C(N)CO` (configuration not stated), the “viability” value was 83.8%.
In the case of `O=C(N1CCOCC1)N1c2ccccc2Sc2ccccc21` it was 75.8%.
For `CN1CCN(C(=O)CCN2C(=O)/C(=C\c3ccc(Cl)cc3Cl)SC2=S)CC1` the value was 88.9%; for `NC(=O)c1nsc(C(=O)N(c2ccccc2F)C(C(=O)NCc2ccccc2)c2ccc(O)cc2)c1N` (configuration not stated), 76.7%; for `COC(=O)c1cc2c(N)c(C(=O)c3ccc(Cl)cc3)sc2nc1C(OC)OC`, 82.7%.
For `COc1cc2cc(C(=O)N3CC(COS(C)(=O)=O)c4ccc(O)cc43)[nH]c2c(OC)c1OC` (configuration not stated) the value was 35.5%.
Regarding `COC(=O)c1ccc(/C=C2/SC(=S)N(CCC(=O)N3CCOCC3)C2=O)cc1`, the “viability” value is 78.4%.
For `O=C(O)c1ccccc1Nc1ccc(OC(F)F)cc1` the value was 101%; for `Cc1cc(-c2ccccc2)nc(N2CCN(c3ccccn3)CC2)n1`, 84.5%.
In the case of `COc1cc2[nH]c3c(N4CCN(c5ccccn5)CC4)ncnc3c2cc1OC` it was 85.7%; in that of `Cc1nc2ccccc2nc(C)c1=NOCc1cccc(F)c1`, 71.2%.
For `Cc1ccc2oc(C(F)(F)C(F)F)cc(=O)c2c1` the value was 96.2%; for `O=C(OCc1cn([C@@H]2C[C@H](c3ccc(Cl)cc3)N(C(=O)c3cccs3)C[C@H]2O)nn1)c1ccccc1`, 83%.
For `COCCNCC(=O)NC12CC3CC(CC(C3)C1)C2`, the “viability” value was 86.3%.
For `CC(OCCN(C)C)C(=O)C12CC3CC(CC(C3)C1)C2` (configuration not stated) the value was 90.7%; for `Cc1ncc([N+](=O)[O-])n1CC(=O)NCCc1ccccc1`, 95.3%; for `CC1N(C)c2cc(NC(=O)c3ccco3)c(P(=O)(Nc3ccc([N+](=O)[O-])cc3)N3CCOCC3)cc2C1(C)C` (configuration not stated), 70.7%.
For `CCC(NC(=O)CCCc1ccccc1)c1ccccc1` (configuration not stated) the value was 91.7%; for `CCOc1ccc2nc3cc(NCc4ccc(OC)cc4)ccc3c(N)c2c1`, 83.8%.
In the case of `Cc1ccc(NC(=O)C2CCCN2C(=O)OC(C)(C)C)cc1C` (configuration not stated) it was 87.2%.
On to `COc1ccccc1C=NN=C1c2ccccc2-c2ccccc21`, for which the “viability” value is 83.9%.
As for `COc1cccc(-c2ccc(NC(=O)C3CCCN(Cc4cnn(C)c4C)C3)cc2)c1` (configuration not stated), the “viability” value is 80.3%.
In the case of `COc1cccc(-c2ccc(NC(=O)C3CCCN(Cc4cnn(C)c4)C3)cc2)c1` (configuration not stated) it was 72.5%; in that of `O=C1C2CCCN2C(c2ccc(F)cc2)N1c1ccc(Cl)cc1` (configuration not stated), 79.2%.
In the case of `Cc1cc(NC(=O)c2ccc3nccnc3c2)ccc1Br` it was 90.1%.
Take `C[C@@H]1CCCCO[C@H](CN(C)C(=O)NC2CCCCC2)[C@@H](C)CN([C@H](C)CO)C(=O)c2cc(NC(=O)c3ccccc3)ccc2O1`: the “viability” value was 93%.
In the case of `COc1cccc(CNC(=O)c2cc3oc4ccccc4c3n2C)c1OC`, the “viability” value is 109%.
In the case of `CCC1(c2ccccc2)NC(=S)N(c2ccc(C)cc2)N1` (configuration not stated) it was 84%.
`O=C(COC(=O)CCC(=O)c1ccc(F)cc1)NCc1ccccc1Cl`: the “viability” value was 101%.
For `O=C(Nc1ccc(C(=O)OC[C@@H]2CCCN3CCCC[C@H]23)cc1)c1cccc(Br)c1` the value was 90.9%; for `CCCCC(=O)NC(c1ccc(Cl)cc1Cl)c1ccc2cccnc2c1O` (configuration not stated), 40.8%.
Turning to `CCC(=O)OC1CCC2C3CCC4CC(=O)C=CC4(C)C3CCC12C` (configuration not stated), the “viability” value is 85.2%.
Regarding `CNCCNC[C@H](Cc1cccc2ccccc12)NCCc1ccccc1`, the “viability” value is 94.2%.
In the case of `Cc1cccc2sc(N(CCCN(C)C)C(=O)c3ccco3)nc12` it was 81.4%.
On to `CCOC(=O)c1c(C)oc2ccc(OCc3cc(C(=O)OC)oc3C)cc12`, for which the “viability” value is 87.8%.
In the case of `C=C(C)COc1ccc(-c2nc(N)ncc2-c2ccc(Br)cc2)c(O)c1` it was 80%.
In the case of `C=CCC1(CCCCC)C(=O)NC(=S)NC1=O` it was 77.4%.
In the case of `Oc1c(C(Nc2nc3ccccc3s2)c2ccco2)ccc2cccnc12` (configuration not stated) it was 43.2%; in that of `O=CC1=C(c2ccccc2)Oc2ccccc2O1`, 82.1%.
In the case of `Cc1ccc(S(=O)(=O)c2ccsc2NC(=O)c2ccccc2)cc1`, the “viability” value was 92.4%.
For `Cc1ccc(NC(=O)Nc2ccno2)cc1` the value was 91.5%; for `Cc1cc(N/N=C/c2cccc([N+](=O)[O-])c2)nc(-n2nc(C)cc2C)n1`, 76.6%; for `CC(C)(C)OC(=O)[C@H](Cc1ccccc1)NC(=O)c1nc[nH]c1C(=O)NC1CCN(C(=O)OC(C)(C)C)CC1`, 75.8%.
For `CC1(C)CC(=O)/C(=N/Nc2ccc(Cl)cc2)CO1` the value was 87.7%; for `CCCCOc1ccc(C(=O)Nc2ccc(N3CCN(C)CC3)cc2)cc1`, 89.9%.
For `CN1CCN(c2ccc(NC(=O)c3cccc(OCc4ccccc4)c3)cc2)CC1` the value was 81%; for `CCCn1cnc2c(SCc3ccccc3Cl)nc(N)nc21`, 80.5%; for `CCN(CC)CCCNC(=O)c1oc2ccc(S(=O)(=O)N3CC(C)CC(C)C3)cc2c1C` (configuration not stated), 95.3%.
Turning to `O=C(NCCc1csc(-c2cccnc2)n1)c1ccccc1Br`, the “viability” value is 94.9%.
In the case of `Cc1ccccc1-c1n[nH]c(=S)n1/N=C/c1c(C)nn(-c2ccccc2)c1C` it was 87.3%; in that of `COc1ccccc1C1N(c2ccc(Cl)cc2)C(=O)C2CCCN21` (configuration not stated), 82.5%.
In the case of `CNc1nc(Cl)nc2c1ncn2-c1ccccc1` it was 81.9%; in that of `Cc1cc(=O)[nH]c(N/N=C/c2ccc(OC(=O)c3cccnc3)cc2)n1`, 89%; in that of `O=S1(=O)CCC(NC(=S)SCCOc2ccccc2)C1` (configuration not stated), 74.7%.
As to `Nc1[nH]nc2nc(NCc3ccccc3)c3c(c12)CCN(Cc1ccccc1)C3`, the “viability” value was 76.5%.
In the case of `CCc1ccc(N2C(=O)NC(=O)/C(=C\C=C\c3ccco3)C2=O)cc1`, the “viability” value was 93.4%.
For `Cc1ccc(N2C(=O)NC(=O)/C(=C\C=C\c3ccco3)C2=O)cc1` the value was 84.2%.
For `Nc1nc(CN2CCN(c3ccccn3)CC2)nc(Nc2ccc(Cl)cc2)n1` the value was 73.1%.
For `Cc1[nH]c(C)c(S(=O)(=O)N2CCN(c3cccc(C(F)(F)F)c3)CC2)c1C(=O)N1CCCCC1` the value was 70.3%.
For `COc1ccccc1OCC(=O)Nc1nc2c(s1)CCCC2`, the “viability” value is 75.5%.
For `O=C1Nc2cc(C(=O)NCCCN3CCOCC3)ccc2S/C1=C/c1cccc(Cl)c1`, the “viability” value is 95%.
In the case of `O=C(NCCCN1CCOCC1)c1ccc(/C=C2\Oc3ccccc3N(Cc3ccccc3F)C2=O)cc1` it was 89.8%.
